Largest response in the series, negative = inhibition and Potency data for 47 compounds are collected here from PubChem BioAssay AID1490 (National Center for Advancing Translational Sciences (NCATS), 2009).

“And” between values parts separate entries of the source, which are not always exact repeats. Equal values may be shown once. The whole screen tested about 310,000 compounds, of which about 11,000 (3.5%) were called active. Another 4% or so got no clear call; they are omitted. Calls come from the whole dose curve; as a rule, active = well fitted inhibition curve with a large enough effect; inconclusive = small, poorly fitted or top-dose-only effect, or another doubt; inactive = no such curve, though single readings can be large or run the other way. Many of the other results were omitted from the sample, so actives are more common in it than they were.
Potency is the fitted concentration of half-maximal effect.

The target of the experiment is 4'-phosphopantetheinyl transferase ffp (Bacillus subtilis) (UniProt Q9F4F7). As to the kind of experiment: qHTS Assay for Inhibitors of Bacillus subtilis Sfp phosphopantetheinyl transferase (PPTase).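 For Largest response in the series, negative = inhibition: 0% = enzyme reaction without inhibitor and -100% = no enzyme wells.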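 Note: the enzyme is Sfp with the accession as filed and its product quenches rhodamine fluorescence.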 The conditions noted are these: Biochemical Sfp PPTase activity. Put shortly: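 Buffer: 50 mM Hepes-Na pH 7.6, 10 mM MgCl2, 0.01% Nonidet P-40, 0.01% BSA. Enzyme 15 nM, pre-exposed to compound 15 min; substrates then added and fluorescence change tracked over 30 min.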
On the technique in general: Quantitative high-throughput screening tests each substance at several concentrations.
Consider `O=C(Nc1ccc(-n2cccn2)cc1)C1CCN(Cc2ccsc2)CC1`, for which the largest response in the series, negative = inhibition is -0.783% (inactive).
The same measure, in the same setting: under `C/C(=N/NC(=O)CSc1ccccn1)c1ccc([N+](=O)[O-])cc1` stands 0.345% (inactive).
Turning to `NS(=O)(=O)c1ccc(NC(=S)NNC(=O)c2cccs2)cc1`, the Potency is 15.8 µM (active).
With `CCCCNC(=O)c1ccccc1NC(=O)C1=C(C)OCCS1`, the largest response in the series, negative = inhibition was 4.87% (inactive).
In the case of `Cn1cc(-c2nc3cnc(N4CCNCC4)nc3n(CCc3ccccc3)c2=O)c2ccccc21`, the Potency is 39.8 µM (active).
For the compound `O=C(NC(=S)Nc1ccccc1C(=O)O)c1ccc(-c2ccc(Br)cc2)o1`, the Potency was 31.6 µM (active).
For the compound `CCOC(=O)N1CC=C2C(C#N)=C(N)C(C#N)(C#N)[C@H](c3cccs3)[C@H]2C1`, the largest response in the series, negative = inhibition is -5.72% (inactive).
For the compound `S=C(NCc1ccc2c(c1)OCO2)NCc1ccco1`, the Potency was 39.8 µM (active).
For `CCOC(=O)c1[nH]c2c(c1-c1ccccc1)C(=O)CC(c1ccc(Cl)cc1)C2` (configuration not stated), the largest response in the series, negative = inhibition is 5.24% (inactive).
On to `CC(=O)OC1C([N+]2(C)CCCCC2)C[C@H]2C3CC[C@H]4C[C@H](OC(C)=O)C([N+]5(C)CCCCC5)CC4(C)C3CCC12C` (some centres not stated), for which the largest response in the series, negative = inhibition was 11.5% (inactive).
As for `CC(=O)c1cccc(NC(=O)C2CCN(C(=O)c3ccccc3Cl)CC2)c1`, the largest response in the series, negative = inhibition was -3.58% (inactive).
For `CCc1ccc(-c2nn(-c3ccccc3)cc2CSC(=N)N)cc1`, the Potency was 39.8 µM (active).
`COc1ccc2[nH]cc(CCN3C(=O)c4ccc(C(=O)O)cc4C3=O)c2c1`: the largest response in the series, negative = inhibition is 20.2% (inactive).
Turning to `Cc1ccc(OCCOc2cccc(/C=N/NC(N)=O)c2)cc1`, the largest response in the series, negative = inhibition was 9.7% (inactive).
For `Fc1ccc(Nc2nnns2)cc1`, the Potency is 8.91 µM (active).
As for `O=C(CSc1nnc(-c2cccnc2)n1Cc1ccco1)c1ccc(Cl)c(Cl)c1`, the Potency was 28.2 µM (active).
For `COc1c(O)ccc2c1CN1CCc3cc4c(cc3C1C2)OCO4` (configuration not stated), the Potency was 35.5 µM (active).
On to `Cc1cccnc1NC(=O)CSc1nnc(COc2ccc(C(C)C)cc2)n1C`, for which the largest response in the series, negative = inhibition was -2.86% (inactive).
On to `Cc1ccc(NC(=O)[C@H](Cc2ccccc2)NC(=O)C2CCNCC2)cc1`, for which the largest response in the series, negative = inhibition is 1.09% (inactive).
On to `COc1ccc(N2CCC(N3CCN(C)C(CCO)C3)CC2)cc1` (configuration not stated), for which the largest response in the series, negative = inhibition was -5.05% (inactive).
Same read-out and setting: the figure for `O=C(NCc1ccccn1)[C@]1(C(F)(F)F)C[C@H](CCc2ccccc2)CCCO1` is -24.4% (inactive).
Consider `NS(=O)(=O)c1ccc(CCNC(=O)c2nc(CS(=O)(=O)c3ccc(Cl)cc3)no2)cc1`, for which the largest response in the series, negative = inhibition is 13.4% (inactive).
Regarding `COC(=O)c1cccc(N(CC(=O)NCC2CCCO2)C(=O)CCC(=O)Nc2cc(C)on2)c1` (configuration not stated), the largest response in the series, negative = inhibition was -5.12% (inactive).
In the case of `O=C(c1cccc(F)c1)N1CCC2(CC1)CCN(c1ccccc1)CC2`, the largest response in the series, negative = inhibition was 2.37% (inactive).
On to `CC1C(=O)Nc2ccccc2N1C(=O)c1c(F)cccc1F` (configuration not stated), for which the largest response in the series, negative = inhibition is 14.4% (inactive).
Still for that read-out and setting: the figure for `O=C(O)CSc1nnc(-c2ccc3c(c2)OCO3)n1-c1ccccc1` is 30.8% (inactive).
For the compound `COc1ccc2c(c1)c1nc3n(c(=O)c1n2CC(=O)Nc1ccccc1)CCS3`, the largest response in the series, negative = inhibition is 1.1% (inactive).
As to `CN(CC(=O)Nc1ccc(Cl)cc1)C(=O)CNC(=O)c1ccc2ccccc2c1`, the largest response in the series, negative = inhibition is 1.11% (inactive).
Turning to `Cc1oc2c(F)c(F)c(F)c(F)c2c1S(=O)(=O)Nc1cccc(C(F)(F)F)c1`, the largest response in the series, negative = inhibition is 11.3% (inactive).
On the same count and under the same terms, under `COc1ccc(NC(=O)c2ccco2)cc1NC(=O)c1ccc(C#N)cc1F` stands 6.39% (inactive).
Regarding `O=C(NCCc1ccc(Cl)cc1)c1cccc(N2CCCC2=O)c1`, the largest response in the series, negative = inhibition was 4.32% (inactive).
Same read-out and setting: under `CC1(c2ccc3ccccc3c2)NC(=O)NC1=O` (configuration not stated) stands 12% (inactive).
`O=C(Cn1c[n+](CC(=O)c2ccc([N+](=O)[O-])cc2)cn1)c1ccc([N+](=O)[O-])cc1`: the Potency was 56.2 µM (active) and 44.7 µM (active).
In the case of `C=CCc1cccc(/C=N/NC(=O)COc2ccc(-n3cnnn3)cc2)c1O`, the largest response in the series, negative = inhibition was 15.1% (inactive).
As to `CN1CCN(c2ncc3nc(-c4ccc(Cl)cc4)c(=O)n(-c4ccccc4)c3n2)CC1`, the largest response in the series, negative = inhibition was -4.61% (inactive).
For the compound `CC(C)(C)NCC(O)COc1cccc2[nH]c(=O)[nH]c12` (configuration not stated), the largest response in the series, negative = inhibition is 6.07% (inactive).
For `Fc1ccc(-c2ccc(-c3nn4c(-c5ccco5)nnc4s3)o2)cc1`, the Potency is 17.8 µM (active).
With `CCN(CC)c1ccc(NC(=O)CCc2nnc3ccc(N4CCCCC4)nn23)c(C)c1`, the largest response in the series, negative = inhibition is 2.26% (inactive).
As for `COc1ccc(N2CCN(S(=O)(=O)CCNC(=O)C34CC5CC(CC(C5)C3)C4)CC2)cc1`, the largest response in the series, negative = inhibition was 2.52% (inactive).
Take `CC(C)(C)C(=O)/C(C#N)=C/c1ccc(O)cc1`: the largest response in the series, negative = inhibition was 8.9% (inactive).
Regarding `S=C(NCCc1ccccc1)N1CCCCC1`, the largest response in the series, negative = inhibition was 5.57% (inactive).
In the case of `Cc1cc(O)ccc1-c1cnc2ccccc2n1`, the Potency was 50.1 µM (active).
Regarding `COc1cc(/C=C2\SC(=O)NC2=O)ccc1OCc1ccc(Cl)nc1`, the largest response in the series, negative = inhibition was -9.24% (inactive).
For `CCN(CC(=O)N1CCCC1)S(=O)(=O)c1ccc(F)cc1`, the largest response in the series, negative = inhibition was 4.81% (inactive).
Take `CCOC(=O)C(C)n1cnc2c(nnn2-c2cccc(OC)c2)c1=O` (configuration not stated): the largest response in the series, negative = inhibition is 30.5% (inactive).
Take `CCC(C)[C@H](NC(=O)N1c2ccccc2NC(=O)[C@@H]1C(C)C)C(=O)N[C@@H](Cc1ccccc1)C(=O)O` (some centres not stated): the largest response in the series, negative = inhibition is 13.4% (inactive).
On the same count and under the same terms, the figure for `Cc1ccc(C(=O)NNC(=O)c2cc3cc4ccccc4nc3s2)cc1` is -2.23% (inactive).
